In ChEMBL document CHEMBL4513216, “Probing the Open Global Health Chemical Diversity Library for Multistage-Active Starting Points for Next-Generation Antimalarials” (ACS Infect Dis, 2020):
In all, about 65,000 compounds went through this assay and about 2,100 (3.2%) showed an effect of 50% or more. The median lay at about -52%. Shown is part of a subset that was picked to be rich in strong results.

test system: Plasmodium falciparum; experiment: Screen against P. falciparum Asexual Blood Stage (ABS), at 5uM; assay type: functional, Dd2; details: tested at 5 uM

SMILES	INHIBITION
N#Cc1cccc(N2CCOC3(CNCCOC3)C2)n1 (stereo unspecified)	17%
FC(F)(F)c1ccc2nc([C@H]3CCN(C4CCCCC4)C3)[nH]c2c1	83.6%
O=C1N(Cc2ccc(F)c(F)c2)CCCC1(O)CNCC1CCCCC1 (stereo unspecified)	74.1%
CN(C)[C@@H]1CCN(C(=O)Cc2ccc(F)cc2)[C@H]1Cc1ccncc1	5.44%
COCCN1CCCC12CCN(c1ncccn1)CC2	-0.324%
CO[C@@H]1CC[C@H]2[C@H]1OCCN2CC1CC1	-30.3%
O=C1[C@H]2CN(Cc3ccncc3)C[C@H]2CN1c1ccsc1	-92.9%
Cc1noc(C)c1CN1C(=O)[C@@H]2CC[C@H]1CN(Cc1cscn1)C2	-41.1%
Cc1nc(CN2CCOCC3(CCN(c4ccccn4)C3)C2)cs1 (stereo unspecified)	0.814%
O=C1N(c2ccsc2)CCC12CCCN(Cc1ccccn1)C2 (stereo unspecified)	-30.2%
O[C@@H]1CC(CNCc2ccc(Cl)cc2)(COc2cccnc2)C[C@@H]1O (stereo partly specified)	70.3%
Cc1cccc(CN2CC[C@@H]3[C@@H]2CCN3C(=O)c2ccoc2C)n1	-77.9%
Cn1cc(CN2C[C@H](Oc3ncccc3F)[C@H]3OCCC[C@H]32)cn1	-37%
COc1cccc(CC(C)NC(=O)NCCc2cccnc2)c1 (stereo unspecified)	-58.4%
CC(C)c1nc(C2CCCNC2)no1 (stereo unspecified)	-62.1%
COc1ccc(CCN)cc1-c1ccc(S(C)(=O)=O)cc1	21.8%
Cc1cccc(CN2C(=O)C[C@H]3[C@@H]2CCN3Cc2ccccn2)n1	-22.5%
COc1ccc(C2SCC(=O)Nc3n[nH]cc32)c(OC)c1OC (stereo unspecified)	-164%
COCCN1C[C@@H]2OCCN(c3ccnc(N(C)C)n3)[C@@H]2C1	-31.1%
Cc1cccc(CN2CC[C@@H]3[C@@H]2CCN3Cc2cccs2)n1	29.9%
CC(C)N1CCO[C@H]2CN(Cc3cc[nH]n3)C[C@H]21	-62.4%
CCOCc1nc2c(c(N3CCN4CCCC4C3)n1)CCNCC2 (stereo unspecified)	-33.2%
C[C@@H]1CN(C2CCOC2)C[C@]12CCN(c1cccnc1)C2=O (stereo partly specified)	-78.9%
CC(NC1CCCC1)c1ccccc1-n1cccn1 (stereo unspecified)	81%
Cc1ccc(C(=O)N2CC[C@H]3[C@H]2CCN3CC2CCOCC2)cn1	-131%
Cc1cccc(C)c1NC(=O)CNC(C)Cc1ccsc1 (stereo unspecified)	29.6%

SMILES	INHIBITION
O=C(CN1CCCC(c2ccn[nH]2)C1)Nc1nc2c(s1)CCC2 (stereo unspecified)	89.2%
Cc1ccc(CN2CCO[C@H]3[C@H](OCc4cccnc4)CC[C@@H]32)o1	-70.3%
Cc1noc(C)c1CN1CCCC2(C1)CN(c1nncs1)CCO2 (stereo unspecified)	-18.9%
CCn1ccnc1CN1CCCN(C(=O)Cc2ccc(C)cc2)CC1	-118%
CCOc1ccccc1CNCC1CCN(CC(C)O)CC1 (stereo unspecified)	75.9%
CN1CCCCC1c1ncc2c(n1)CCN(CCCc1ccccc1)C2 (stereo unspecified)	89.2%
Cc1cccc(C2(NCCCS(C)(=O)=O)CCCC2)c1	88.9%
COc1ccc(CC(=O)N2CCN(Cc3ccco3)C[C@@H]2C)cc1OC	-135%
NCC1(c2cccc(C(F)(F)F)c2)CCCCC1	2.74%
CCCn1ccnc1CN1CCCC1c1ccccn1 (stereo unspecified)	86.8%
O=C1CC2(CCNCC2)C(=O)N1c1cccc(F)c1	-155%
CCc1noc(C(C)N2CCN(CC)CC2)n1 (stereo unspecified)	-70%
OCCN1CCC(CNCc2ccc(Br)cc2)CC1	86.7%
CC(=O)c1cc(C(=O)N2CC[C@H]3CC[C@@H](C2)N3C)c(=O)[nH]c1C	-102%
OCCN1CCC(CNCc2ccccc2OC(F)(F)F)CC1	95.8%
Cc1csc(CN2CC[C@H]3C[C@H](C)O[C@@H]3C2)n1	-59.9%
CC(=O)N1CC2(CCNCC2)c2cc(Cl)ccc21	3.4%
CCOc1ccc(CNCC(O)c2ccccc2)cc1Cl (stereo unspecified)	89.4%
Cc1cc(N(C)CCOc2ccccc2F)nc(N)n1	85.3%
O=C(c1cccnc1)N1C[C@H]2CC[C@@H](C1)N(Cc1ncc[nH]1)C2	-47.1%
CCN1C[C@@H]2CN(c3cc(OC)ncn3)CCC[C@]2(C(=O)O)C1	-22%
CCC1CN(C(=O)c2ccc(Cl)cc2O)CCN1C(C)C (stereo unspecified)	73.3%
Cc1c(C(C)NC2CCN(C(C)C)CC2)cnn1-c1ccc(F)cc1F (stereo unspecified)	79.9%
COc1ccc(NC(=O)Cn2nc(C)c(C(C)=O)c2C)cc1	89.7%
COc1ccc(CN2C[C@@H]3OCCN(c4ncccn4)[C@@H]3C2)cc1	-2.3%
